Experimental findings from PubChem BioAssay AID1159606 (Sanford-Burnham Center for Chemical Genomics, 2016) are described below.

Out of some 360,000 compounds screened, about 7,300 (2%) were called active. Cut-off read from the data, not from the text of the source: active = inhibition above about 50%; inactive = the rest. Only a selection was taken, and actives are over-represented in it overall.

The nature of this experiment: inhibitors of TWEAK-Fn14 signaling, primary screen, luciferase reporter cells, uHTS (AID 1159606). As to conditions: TWEAK-stimulated Fn14 reporter cells, luciferase luminescence, 8 h; at 10 µM; hits give high values.
Regarding `COc1cc(C#Cc2ccc3cc(CCCO)oc(=O)c3c2)cc(OC)c1`, the inhibition is 18.9% (inactive). With `CCN1C(=O)/C(=C2\SC(N3CCCCC3)=NC2=O)c2ccccc21` the figure was -25.1% (inactive).

Consider `CCOC(=O)[C@]12CCCC=C1N(Cc1ccc3c(c1)OCO3)C(=O)[C@H](CC(=O)N1CCN(C(=O)c3ccco3)CC1)C2`, for which the inhibition was 10.3% (inactive). As to `COC(=O)[C@@]1(Cc2ccc(F)cc2)[C@H]2c3cc(C(=O)N4CCCC4)n(Cc4ccc(OC(F)(F)F)cc4)c3C[C@H]2CN1C(=O)c1ccccc1`, the inhibition is 18.4% (inactive).

In the case of `CC1CCCC(C)N1C(=O)COC(=O)c1ccccc1C(=O)c1ccccc1` (stereo unspecified), the inhibition is 3.29% (inactive).

Regarding `CC(=O)C1=C(C)NC(C)=C(C(C)=O)C1c1cn(-c2ccccc2)nc1-c1cccs1`, the inhibition was -6.98% (inactive). As for `CC1(C(=O)Nc2ccc3c(c2)OCCO3)CCN1C(=O)Cc1cc(F)ccc1F` (stereo unspecified), the inhibition is -3.09% (inactive). With `Cc1noc(/C=C/c2ccco2)c1S(=O)(=O)N1CCC(C(=O)N2CCc3ccccc32)CC1` the figure was 6.06% (inactive); with `CC(Oc1ccc(F)cc1)C(=O)Nc1ccccc1C(=O)NC1CC1` (stereo unspecified), 8.99% (inactive). With `C=CCn1c(=S)[nH]c2scc(-c3ccco3)c2c1=O` the figure was 2.15% (inactive). `CC(OC(=O)c1ccc2ccccc2n1)C(=O)c1ccccc1` (stereo unspecified): the inhibition was -11.2% (inactive). As to `CC(=O)c1c(C)[nH]c(C(=O)OCC(=O)Nc2c(C)cccc2C)c1C`, the inhibition is 12.5% (inactive). As to `COc1ccc(NC(C(=O)Nc2cccc(C(C)=O)c2)c2ccccc2)cc1` (stereo unspecified), the inhibition was -31.7% (inactive). The value for `CCNC(=O)c1cc2c(c(-c3cccc(-c4cncnc4)c3)n1)[C@H](CCO)N(C(C)=O)C2` was -9.64% (inactive). For the compound `CC(C)NC(=O)Nc1cccc2c1O[C@@H](CN(C)S(=O)(=O)c1ccc(F)cc1)[C@@H](C)CN([C@H](C)CO)C2=O`, the inhibition was 3.62% (inactive). Take `COc1c(C)c2c(c(O)c1C/C=C(\C)CCC(=O)O)C(=O)OC2`: the inhibition was -6.73% (inactive). The value for `CCOC(=O)[C@]12CCC=C1N(Cc1ccco1)C(=O)[C@H](CC(=O)NCc1cccc(C(F)(F)F)c1)C2` was 11.1% (inactive).

On to `COCCN(C(=O)C(C)N1C(=O)c2ccccc2C1=O)c1c(N)n(CC(C)C)c(=O)[nH]c1=O` (stereo unspecified), for which the inhibition was 2.19% (inactive). The value for `COc1ccccc1OCCCC(=O)Nc1ccc2c(c1)OCCO2` was -33.3% (inactive).

`CCc1ccccc1OCC(=O)Nc1ccc(C)c(S(=O)(=O)N2CCCCCC2)c1`: the inhibition is 12.8% (inactive). With `O=S(=O)(Nc1ccc(OC(F)(F)F)cc1)c1cccc2nonc12` the figure was -6.65% (inactive); with `Cc1ccc2nc(-c3ccc(Br)cc3)cn2c1`, 98.8% (active); with `CCCCCc1c(-c2cccc(Br)c2)ncn1CCc1ccccc1OC`, -2.04% (inactive). The value for `COc1ccc(Cl)cc1S(=O)(=O)N1CCC(O)(c2ccc(Cl)cc2)CC1` was -6.82% (inactive); that for `C#CCNC(=O)C[C@@H]1C[C@@]2(C(=O)OCC)CCCC=C2N(Cc2ccco2)C1=O` was -4.62% (inactive).

`O=C(O)c1ccc(/C=C2\SC(=S)N(NC(=O)c3ccc(Br)cc3)C2=O)cc1`: the inhibition was 2.06% (inactive). With `Cc1ccc(C(=O)O/N=C(\N)c2ccccn2)cc1Cl` the figure was 92.3% (active); with `CCOc1ncccc1C(=O)Nc1ccc(S(=O)(=O)Nc2nc(C)cc(C)n2)cc1`, -19.9% (inactive); with `O=C(c1ccc(C(F)(F)F)cc1)N1CCC(=O)N([C@H](COCc2ccccc2)Cc2ccccc2)CC1`, 13.8% (inactive).

Turning to `COc1ccc(Cc2nnc(SCC(=O)N(c3ccccc3)C(C)C)n(N)c2=O)cc1`, the inhibition is 4.78% (inactive). Take `O=C(OC12CC3CC(CC(C3)C1)C2)c1ccc(NCc2cc(O)ccc2O)cc1`: the inhibition is 106% (active). As to `CCCCCc1c(-c2ccc(OC)c(OC)c2)ncn1CCc1ccccc1OC`, the inhibition is 62.6% (active). On to `CC(C)C[C@@H](COCc1ccc(Cl)cc1)N1CCN(C(=O)c2ccc(Cl)cc2Cl)CCC1=O`, for which the inhibition was -5.63% (inactive). With `CC(CO)NCC12CC3CC(CC(C3)C1)C2` (stereo unspecified), the inhibition is 13.3% (inactive). As for `CC(C)Nc1ncnc2c1ncn2[C@H]1CN(Cc2ccncc2)C[C@@H](CO)O1`, the inhibition is -31.2% (inactive). With `CCN(CC)CCn1cnc2c1c(=O)n(CCOC(=O)c1cc(OC)c(OC)c(OC)c1)c(=O)n2C` the figure was -2.5% (inactive). Turning to `CC(=O)c1c(C)[nH]c(C(=O)COC(=O)c2cccs2)c1C`, the inhibition was -16.3% (inactive).

`Cc1cccc(CN2CCN(C3CN(Cc4ccccc4)S(=O)(=O)C3)CC2)c1` (stereo unspecified): the inhibition was -19.1% (inactive). With `Cc1cc(Cl)c(S(=O)(=O)Nc2ccc3c(c2)OCCO3)cc1OCC(N)=O` the figure was 86.8% (active); with `CC1(C(=O)NCc2cccc3ccccc23)CCN1Cc1ccc(-c2ccccc2)o1` (stereo unspecified), 7.77% (inactive).

Regarding `O=C(Nc1ccn(Cc2ccccc2)n1)c1n[nH]c([N+](=O)[O-])c1Cl`, the inhibition was 73.8% (active).

`CC(=O)Nc1ccc(S(=O)(=O)N2CCC(C(=O)N[C@@H](Cc3ccccc3)C(=O)O)CC2)cc1`: the inhibition was -3.83% (inactive). As for `CC(C)C[C@H]1CNC(=O)C(=O)N1C[C@@H]1CCCN1C[C@H](Cc1ccccc1)N1C[C@H](CC(C)C)N(CC2CCCCCC2)C(=O)C1=O`, the inhibition is 5.6% (inactive). Regarding `COCCNC(=S)N1CCC(NC(=O)C23CC4CC(CC(C4)C2)C3)CC1`, the inhibition was 15.9% (inactive).

For the compound `CCc1nccn1CCC(=O)N1CCCC(N2CCN(c3ccccc3F)CC2)C1` (stereo unspecified), the inhibition is -3.5% (inactive). Take `C/C(=N/NC(=S)Nc1ccccc1)c1ccc2c(c1)OCO2`: the inhibition was -46.3% (inactive).

Consider `CC1(C)Oc2ccc3ccc(=O)oc3c2/C(=N/O)C1=O`, for which the inhibition is 3.76% (inactive).

Turning to `O=c1c2c(nc3cc(-c4cccc(Cl)c4)[nH]n13)CCCC2`, the inhibition was 75.5% (active). Consider `CC(=O)c1cccc(-c2cnc3c(NC=O)cc(-c4ccccc4Oc4ccccc4)cn23)c1`, for which the inhibition was 55.7% (active).

As for `N#Cc1ccc(-c2ccc3nccn3c2)cc1`, the inhibition was -15.9% (inactive).

With `CC(=O)Nc1ccc(C(=O)CSc2nnc(Cc3ccccc3)o2)cc1`, the inhibition was -13.6% (inactive). On to `Cc1cccc(-n2c(SCC(N)=O)nc3c(c2=O)C2(CCCCC2)Cc2ccccc2-3)c1`, for which the inhibition was 54% (active). The value for `CN(CC(=O)Nc1ccc(Cl)c(C(F)(F)F)c1)C(=O)CCC(=O)c1ccccc1` was 7.71% (inactive); that for `COc1ccc2[nH]c3c(c2c1)CCN1C(=O)C(CC(=O)NCCCN(C)C)C[C@H](C(=O)N2CCOCC2)[C@@]31CCC1CCCC1` (stereo partly specified) was -4.84% (inactive).

Turning to `OC[C@@H]1CN(Cc2cccs2)C[C@H](n2cnc3c(NC4CCCC4)ncnc32)O1`, the inhibition was 3.36% (inactive). `COc1ccc(C(=O)NC(C)CCc2ccccc2)c(OC)c1` (stereo unspecified): the inhibition was -8.93% (inactive). As to `O=C1OC(/C=C/c2ccccc2)=NC/1=C/c1ccco1`, the inhibition is 51% (active). With `Cc1n[nH]c(=O)c2c(NC(=O)COC(=O)c3ncc(Cl)c(Cl)c3Cl)oc(C)c12` the figure was -5.62% (inactive). As for `CCOC(=O)N1CCN(C(=O)Cn2cnc3ccccc3c2=O)CC1`, the inhibition is -13.1% (inactive). In the case of `COCCn1c(C)cc(C(=O)COC(=O)CNC(=O)c2ccco2)c1C`, the inhibition was 5.04% (inactive). With `Cc1cc(S(=O)(=O)N2CCOCC2)ccc1OCC(=O)Nc1cccc(C(F)(F)F)c1` the figure was 21.1% (inactive); with `Cc1cccc(CN2CCN(C3CN(Cc4cn(Cc5cc(C)cc(C)c5)nn4)S(=O)(=O)C3)CC2)c1` (stereo unspecified), 12.5% (inactive). With `c1ccc(CNc2ncnc3[nH]ncc23)cc1` the figure was 2.58% (inactive); with `O=[N+]([O-])c1cc(Br)c(O)c(/C=N/Nc2nc3ccccc3s2)c1`, 75.7% (active).

`CCCNCc1cc(OCC)c(OCC(=O)Nc2ccccc2)cc1Br`: the inhibition was 3.35% (inactive).

`COCC1CCCCN1C(=O)c1cc(COc2ccc(C)c(C)c2)on1` (stereo unspecified): the inhibition was -33.8% (inactive). The value for `O=C(NNC(=O)c1cccc(S(=O)(=O)Nc2ccc(Cl)cc2)c1)c1ccc(=O)[nH]c1` was 12.3% (inactive); that for `Cc1cccc2nc(CSc3nc4[nH]ncc4c(=O)n3-c3cccc(Cl)c3)cc(=O)n12` was 68.9% (active). `COC(=O)c1ccc(NCc2cc(O)ccc2O)cc1`: the inhibition is 88.9% (active).

As for `COc1ccc(-c2cc(C(=O)N(C)Cc3ccc(OC)c(OC)c3OC)c3ccccc3n2)cc1OC`, the inhibition was 19.7% (inactive). With `COc1cccc2cc(C(=O)N3CCN(C(=O)c4ccccc4)CC3)c(=O)oc12` the figure was 11.9% (inactive); with `O=C(NC1CCCC1)C1c2ccccc2OCC(=O)N1CC(F)(F)F` (stereo unspecified), 1.42% (inactive); with `CCN(CC)C(=O)c1sc2nc(-c3ccccc3)ccc2c1N`, 69.9% (active). Turning to `CCNC(=S)NNC(=O)c1ccc2ncccc2c1`, the inhibition was 1.76% (inactive).

For the compound `COCCCNC(=O)CC1C[C@H](C(=O)N2CCCCC2)[C@@]2(CCc3ccccc3)c3[nH]c4ccccc4c3CCN2C1=O` (stereo partly specified), the inhibition is 17.5% (inactive).

For the compound `CSc1ncnc2c1ncn2CC(=O)C1CCC2C3CCC4=CC(=O)CCC4(C)C3CCC12C` (stereo unspecified), the inhibition is 105% (active). With `COc1cccc(N2CCN(C(=O)Nc3ccc4c(c3)NC(=O)CO4)CC2)c1` the figure was 8.92% (inactive); with `Cc1ccc(N(Cc2cc(=O)[nH]c3ccccc23)C(=O)CCl)cc1`, 52.1% (active); with `CC(C)(C)c1nc2ccccc2c(=O)n1N1C(=O)c2ccccc2C1=O`, 20.8% (inactive).

With `O=C1c2ccccc2C(=O)N1CCC#Cc1ccc2cc(C3(O)CCCCC3)oc(=O)c2c1`, the inhibition is 71.2% (active). With `O=C(Nc1ccc(Cl)cc1)c1cc2nc(C3CC3)cc(C(F)(F)F)n2n1`, the inhibition was -7.24% (inactive). As for `Cc1ccc(NC(=O)CC2S/C(=N/N=C3\CCCc4ccccc43)NC2=O)cc1` (stereo unspecified), the inhibition is 11.1% (inactive).

As for `Cc1cccc(N=C2SC(C)CN2C(=O)CN2C(=O)NC3(CCCC3)C2=O)c1` (stereo unspecified), the inhibition is 5.82% (inactive). With `O=C(Nc1sc2c(c1-c1nc3ccccc3[nH]1)CCCC2)C1CC1` the figure was -8.49% (inactive); with `Cc1nnsc1C(=O)NCc1c(F)cccc1Cl`, 21.4% (inactive).

With `COc1ccc(C(=O)OCC(=O)c2ccc(Cl)s2)c(OC)c1OC`, the inhibition is -38.7% (inactive). For `COc1ccc(N2CC(C(=O)N[C@@H](C)C(=O)N3CCCCC3)CC2=O)cc1` (stereo partly specified), the inhibition is -3.79% (inactive).

Take `COc1ccc(-c2nn(C)c(=O)c3ccccc23)cc1CNC(=O)C1CCCCC1`: the inhibition was -37.6% (inactive).

Turning to `Cc1cccc(NC(=O)/C=C/c2ccc3c(c2)OCO3)n1`, the inhibition was 23.5% (inactive). Regarding `COc1ccc(CCNC(=O)CCC(=O)NC2CCCCC2)cc1OC`, the inhibition is 4.09% (inactive). With `COc1ccc(NC(=O)CCNC(=O)Cn2cnc3sc4c(c3c2=O)CCCC4)cc1OC` the figure was -3.89% (inactive).
